Pf Dd2 inh: Plasmodium falciparum Dd2 growth inhibition | 120,000 compounds, 4.3% hits | AID 1347417 | P. falciparum Dd2 growth, SYBR Green, 72 h | Potency, µM (highest dose often 28.9 µM), for the others: at the top dose activity, negative = inhibition, usual class: inhibitors; active means well fitted inhibition curve with a large enough effect;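 further: plate controls were DMSO vehicle for no effect and reference drug for full effect; nearly all actives have a fitted effect of over 65% in size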
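Readout: SYBR Green fluorescence, 485 nm excitation, 535 nm emission, after ~16 h lysis at 37C. Before that, Dd2-infected red cells (2.5% hematocrit) grew 72 h with compound, 29 uM top final concentration.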
The depositor's hits bear a star; i = inactive; [ ] = another dose, or the depositor's remark. This excerpt belongs to a sample that is enriched for hits. Potency means the concentration at half of the fitted maximal effect.

SMILES	Pf Dd2 inh
O=C(CN1C(=O)CNC1=O)N[C@@H]1[C@@H](Cc2ccccc2)[C@H]2OCC[C@@H]12	11%
CC(C)(C)NC(=O)CCSc1nc(-c2ccc3c(c2)OCO3)cc(C(F)(F)F)n1	i
CN1CCN(c2ncnc3sc4c(c23)CCN(Cc2ccco2)C4)CC1	11µM*
CC(=O)Nc1cccc(-c2cnc3n[nH]c(-c4ccc5c(c4)OCO5)c3n2)c1	2.5µM*
COc1ccc(-c2cn3cc(C(=O)NCCO)nc3c(=O)n2CC2CC2)c(F)c1	-30%
C[C@@]1(O)CCN(Cc2cn[nH]c2-c2ccccc2)C[C@H]1N1CCCC1	-14%[5.79 µM]
CC(CNC(=O)Cn1c(-c2cccs2)cc2ccccc21)c1ccccc1 (configuration not stated)	11µM*
Cc1nc(-c2c3n(c(=O)n(CC(=O)Nc4ccc(F)c(Cl)c4)c2=O)CCCCC3)no1	7%
O=C(O)CCC(=O)N1CCCC2(Cc3ccccc3N(C(=O)C3CCCC3)C2)C1 (configuration not stated)	6%
CC(C)NC(=O)NC[C@H]1OC[C@@H](NCc2ncc[nH]2)[C@@H]1O	10%[44.1 µM]
O=C1c2ccccc2CN1C1CCN([S+](=O)([O-])c2ccccc2)CC1	9%
COc1ccc(N2CCN(CCCNC(=O)c3ccc4nc(N5CCCCC5)sc4c3)CC2)cc1	7%
O=C(N[C@@H]1CN(Cc2cc(F)c(F)c(F)c2)C[C@H]1CO)C1CC1	-12%
Cc1nc(N2CCCC2)c2c(C(=O)N3CCN(c4ccc(F)cc4)CC3)c(C)oc2n1	-9%
Cc1ccc(NC(=O)c2ccc3c(c2)N(C)C2CCCCCN2C3=O)c(F)c1 (configuration not stated)	i
O=C(NCc1noc(Cc2cccs2)n1)C1NCCc2[nH]cnc21 (configuration not stated)	5%
CCOC(=O)c1c(C)[nH]c(C)c1S(=O)(=O)N1CCCC(C(=O)N2CCN(c3cccc(C)c3C)CC2)C1 (configuration not stated)	0.56µM*
CC(C)c1ccc(NC(=O)c2ccc3c(c2)CCCN3S(C)(=O)=O)cc1	-3%
COC1CCOC2(CCN(S(=O)(=O)c3ccccc3C)CC2)C1 (configuration not stated)	-5%
Cc1ncoc1C(=O)N1CCc2nnc([C@@H]3C[C@@H](O)CN3C(C)C)n2CC1	22%
O=C(c1cccc(F)c1)N1CCN(c2cc(-c3ccc(Cl)cc3)[nH]n2)CC1	i
CCOc1ccc(C2c3[nH]c4ccccc4c3CCN2C(=O)Cc2cccc(OCC)c2OCC)cc1 (configuration not stated)	11µM*
COc1ccc(C2(C(=O)NCC(=O)N3CCCCCNC(=O)CC3c3ccccc3)CC2)cc1 (configuration not stated)	-2%
c1ccc(Cn2cc(CN3CCCC3)c(-c3ccc4c(c3)OCO4)n2)cc1	11µM*
Cc1ccc(C2(O)CCN(c3cc(C(F)(F)F)ccn3)CC2)nc1	-8%
SMILES	Pf Dd2 inh
CCc1ccccc1S(=O)(=O)N1CCC(n2cnnc2C(C)C)CC1	-7%
CC(C)C1CNC(Cc2ccccc2)CN1C(=O)OC(C)(C)C (configuration not stated)	8.9µM*
O=C(C1CCOCC1)N1CCC2(CC1)CC(N(Cc1ccc(F)cc1)C1CC1)CCO2 (configuration not stated)	0%
Cn1cc(CN2CCNc3cc(Nc4ccccc4)ncc3C2)cn1	i
COc1cccc(N2C(=O)NC(=NC3CCCC3)C23CCCN(CCC(C)C)C3)c1 (configuration not stated)	13µM*
Cc1cccc(CN2CCNc3cc(Nc4cccnc4)ncc3C2)c1	5.6µM*
CC1(COc2ccccc2)COc2ccc(C(=O)NCCc3ccccn3)cc2N1 (configuration not stated)	i
O=C1CC2(CCN(CC3CC3)CC2)Oc2ccccc2N1	-14%[44.1 µM]
CC(=O)N1CC2(CCN(Cc3cccc(C(N)=O)c3)C2)Cc2ccccc21 (configuration not stated)	-18%
CCOc1ccc(C2Cn3nnc(-c4nc(-c5ccccc5)no4)c3CO2)cc1 (configuration not stated)	i
COc1ccc(-c2cc(-c3cccnc3)c3cncn3c2)cc1OC	10µM*
Cc1noc(C)c1CC(=O)N1[C@@H]2CC[C@H]1CC(NC(=O)c1ccncc1)C2 (some centres not stated)	9%
Fc1ccc(-c2ccc3ncc(Nc4ccc(Cl)cn4)n3n2)cc1	i
CCc1noc(-c2cn(C3CCCN(C(=O)c4cc(C)cc(C)c4)C3)nn2)n1 (configuration not stated)	i
Cc1nn(-c2ccccc2)c(C)c1S(=O)(=O)N[C@@H]1[C@@H](N)[C@H]2CCO[C@H]21	-9%
CCOC(=O)C1=C(C)N=C2SC=C(CC(=O)N3CCOCC3)N2C1c1cccc(OC)c1OC (configuration not stated)	i
CCn1c2c(c(=O)n3ncc(C(=O)Nc4ccc(C(=O)OC)cc4)c13)CN(Cc1ccc(OC)cc1)CC2	10µM*
COC[C@H]1CCCN1C(=O)[C@@H](C)C1CC[C@@]2(C)CC[C@H](NC(=O)Cc3ccccc3)[C@@H](C)[C@@H]2[C@H]1O (some centres not stated)	-15%

Compound activity: PubChem, National Center for Advancing Translational Sciences (NCATS)
